From PubChem BioAssay AID720651 (The Scripps Research Institute Molecular Screening Center, 2013)
Some of the results follow. Calls of active or inactive are those of the source. The rule behind the calls is not given here.

Assay: molecules binding r(CAG) RNA repeats, late stage dose response, late-stage follow-up, biochemical, fluorescence, dose response, powder samples (AID 720651)
Settings: r(CAG) RNA TO-PRO-1 dye displacement

## Cc1noc(NS(=O)(=O)c2ccc(NC(=O)c3oc4ccc(F)cc4c3C)cc2)c1C
  IC50: 1260 nM (active)
